Measurements published in PubChem BioAssay (EPA / NIEHS).
The source made the active and inactive calls. Rule for the calls: active = hit-call score of the fitted dose curve at least 0.9, where 1 is the maximum; inactive = score below 0.9.

Assays:
[1] = BSK_hDFCGF_SRB: Viability Assessment in the BioMAP Diversity Plus: hDFCGF Assay (AID 2283061); conditions: primary human foreskin fibroblasts;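 note: cells exposed to compound for 24 h before the read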
Method in brief: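 Viability was read as total protein: after 10% TCA fixation, wells were stained with 0.1% sulforhodamine B and read at 560 nm. Primary human foreskin fibroblasts were dosed for 24 h, with bidirectional fitting versus DMSO.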

[2] = read-out: TIMP metallopeptidase inhibitor 1 (TIMP1), TIMP1 (gene 7076); experiment: BSK_hDFCGF_TIMP1: BioMAP Diversity Plus: hDFCGF Assay for TIMP metallopeptidase inhibitor 1 (TIMP1) Biomarker Activity (AID 2283062); conditions: primary human foreskin fibroblasts; actives raise or lower the signal
Method in brief: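 TIMP-1 measured by ELISA 24 h after chemical dosing of primary human skin fibroblasts, with gain or loss fitted relative to DMSO. Parallel SRB staining (560 nm) monitored overt cytotoxicity.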

[3] = read-out: Monokine induced gamma interferon (MIG), CXCL9 (gene 4283); experiment: BSK_hDFCGF_MIG: BioMAP Diversity Plus: hDFCGF Assay for Monokine induced gamma interferon (MIG) Biomarker Activity (AID 2283063); conditions: primary human foreskin fibroblasts; actives raise or lower the signal
Method in brief: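 Human primary foreskin fibroblasts in the hDFCGF system, exposed to test chemical for 24 h; MIG measured by ELISA. Bidirectional curve fitting against DMSO negative control as activity baseline.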

[4] = read-out: Matrix Metallopeptidase 1 (MMP1), MMP1 (gene 4312); experiment: BSK_hDFCGF_MMP1: BioMAP Diversity Plus: hDFCGF Assay for Matrix Metallopeptidase 1 (MMP1) Biomarker Activity (AID 2283064); conditions: primary human foreskin fibroblasts; actives raise or lower the signal
Method in brief: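 Primary human foreskin fibroblasts exposed to chemicals for 24 h; MMP1 measured by ELISA. Cytotoxicity tracked by SRB staining in parallel cultures; bidirectional fit relative to DMSO.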

[5] = read-out: Vascular cell adhesion molecule 1 (VCAM1), VCAM1 (gene 7412); experiment: BSK_hDFCGF_VCAM1: BioMAP Diversity Plus: hDFCGF Assay for Vascular cell adhesion molecule 1 (VCAM1) Biomarker Activity (AID 2283065); conditions: primary human foreskin fibroblasts; actives raise or lower the signal;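 for AC50: VCAM-1 protein level quantified by ELISA after 24 h chemical exposure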
Method in brief: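 ELISA readout of VCAM-1 on human dermal fibroblast primary cultures, 24 h after chemical exposure. Gain or loss of signal fitted in both directions against DMSO baseline.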

[6] = read-out: Plasminogen activator inhibitor-1 (PAI1), SERPINE1 (gene 5054); experiment: BSK_hDFCGF_PAI1: BioMAP Diversity Plus: hDFCGF Assay for Plasminogen activator inhibitor-1 (PAI1) Biomarker Activity (AID 2283066); conditions: primary human foreskin fibroblasts; actives raise or lower the signal
Method in brief: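 Human foreskin fibroblasts in the hDFCGF system were dosed with compound for 24 h; PAI-1 was quantified by ELISA. Bidirectional curve fitting used DMSO as negative control and baseline.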

[7] = read-out: Intercellular Adhesion Molecule 1 (ICAM1), ICAM1 (gene 3383); experiment: BSK_KF3CT_ICAM1: BioMAP Diversity Plus: KF3CT Assay for Intercellular Adhesion Molecule 1 (ICAM1) Biomarker Activity (AID 2283067); conditions: primary human keratinocytes with fibroblasts; actives raise or lower the signal
Method in brief: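 Cell-surface ICAM-1 was measured by ELISA 24 h after dosing primary human skin keratinocytes co-cultured with fibroblasts. Parallel SRB staining tracked overt cytotoxicity. Gain or loss of signal was fitted relative to DMSO.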

[8] = read-out: Interferon-gamma inducible Protein 10 (IP10), CXCL10 (gene 3627); experiment: BSK_KF3CT_IP10: BioMAP Diversity Plus: KF3CT Assay for Interferon-gamma inducible Protein 10 (IP10) Biomarker Activity (AID 2283068); conditions: primary human keratinocytes with fibroblasts; actives raise or lower the signal
Method in brief: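 ELISA read-out of IP-10 after 24 h chemical dosing of human skin primary co-culture (keratinocytes, foreskin fibroblasts). Gain or loss of signal relative to DMSO, bidirectional curve fit.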

[9] = BSK_KF3CT_SRB: Viability Assessment in the BioMAP Diversity Plus: KF3CT Assay (AID 2283069); conditions: primary human keratinocytes with fibroblasts;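 note: total protein by sulforhodamine B staining as a cytotoxicity measure; read 24 h after compound addition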
Method in brief: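 Human keratinocyte and foreskin fibroblast co-culture exposed to chemical for 24 h. Total protein measured in parallel cultures by 0.1% sulforhodamine B staining after 10% TCA fixation, read at 560 nm; bidirectional fit relative to DMSO.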

[10] = read-out: Interleukin-1 alpha (IL1a), IL1A (gene 3552); experiment: BSK_KF3CT_IL1a: BioMAP Diversity Plus: KF3CT Assay for Interleukin-1 alpha (IL1a) Biomarker Activity (AID 2283070); conditions: primary human keratinocytes with fibroblasts; actives raise or lower the signal
Method in brief: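 Primary human keratinocyte plus foreskin fibroblast co-culture, dosed and measured at 24 h in 96-well plates. IL-1a level quantified by ELISA; bidirectional fit relative to DMSO.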

O=[N+]([O-])c1c(Cl)c(Cl)c(Cl)c(Cl)c1Cl
AC50 [1]: 31 µM (active) | outcome [2]: inactive | AC50 [3]: 29.3 µM (active) | AC50 [4]: 0.255 µM (active) | AC50 [5]: 20 µM (active) | AC50 [6]: 28.8 µM (active) | outcome [7]: inactive | AC50 [8]: 17.6 µM (active) | AC50 [9]: 25.3 µM (active) | AC50 [10]: 24.4 µM (active)

CCOC1Oc2ccc(OS(C)(=O)=O)cc2C1(C)C (stereo unspecified)
outcome [1]: inactive | outcome [2]: inactive | outcome [3]: inactive | outcome [4]: inactive | outcome [5]: inactive | outcome [6]: inactive | outcome [7]: inactive | outcome [8]: inactive | outcome [10]: inactive

O=S1OCC2C(CO1)C1(Cl)C(Cl)=C(Cl)C2(Cl)C1(Cl)Cl (stereo unspecified)
AC50 [1]: 26.7 µM (active) | AC50 [2]: 32 µM (active) | AC50 [3]: 37.6 µM (active) | AC50 [4]: 36.7 µM (active) | AC50 [5]: 33.5 µM (active) | AC50 [7]: 31.9 µM (active) | AC50 [8]: 29.9 µM (active) | AC50 [10]: 29.1 µM (active)

CC[C@H](C)[C@H]1O[C@]2(C=C[C@@H]1C)C[C@@H]1C[C@@H](C/C=C(\C)[C@@H](O[C@H]3C[C@H](OC)[C@@H](O[C@H]4C[C@H](OC)[C@@H](O)[C@H](C)O4)[C@H](C)O3)[C@@H](C)/C=C/C=C3\CO[C@@H]4[C@H](O)C(C)=C[C@@H](C(=O)O1)[C@]34O)O2 (tested in a mixture with another compound)
AC50 [1]: 6.68 µM (active) | AC50 [2]: 9.96 µM (active) | AC50 [3]: 12.9 µM (active) | AC50 [4]: 9.79 µM (active) | AC50 [5]: 9.78 µM (active) | AC50 [6]: 6.95 µM (active) | AC50 [7]: 14.1 µM (active) | AC50 [8]: 12.5 µM (active) | AC50 [10]: 6.95 µM (active)

COC(=O)c1ccccc1S(=O)(=O)NC(=O)Nc1nc(C)nc(OC)n1
outcome [1]: inactive | outcome [2]: inactive | outcome [3]: inactive | outcome [4]: inactive | outcome [5]: inactive | outcome [6]: inactive | outcome [7]: inactive | outcome [8]: inactive | outcome [10]: inactive

CNC(=O)CSP(=S)(OC)OC
outcome [1]: inactive | outcome [2]: inactive | outcome [3]: inactive | outcome [4]: inactive | outcome [5]: inactive | outcome [6]: inactive | outcome [7]: inactive | outcome [8]: inactive | outcome [10]: inactive

CCC(C)Nc1c([N+](=O)[O-])cc(C(C)(C)C)cc1[N+](=O)[O-] (stereo unspecified)
AC50 [1]: 32.9 µM (active) | outcome [2]: inactive | outcome [3]: inactive | outcome [4]: inactive | AC50 [5]: 15.4 µM (active) | AC50 [6]: 5.08 µM (active) | outcome [7]: inactive | outcome [8]: inactive | outcome [10]: inactive

C#CCN1C(=O)COc2cc(F)c(N3C(=O)C4=C(CCCC4)C3=O)cc21
outcome [1]: inactive | outcome [2]: inactive | outcome [3]: inactive | outcome [4]: inactive | outcome [5]: inactive | outcome [6]: inactive | outcome [7]: inactive | outcome [8]: inactive | outcome [10]: inactive

CC(C)N(C(=O)COc1nnc(C(F)(F)F)s1)c1ccc(F)cc1
outcome [1]: inactive | outcome [2]: inactive | outcome [3]: inactive | AC50 [4]: 17.7 µM (active) | AC50 [5]: 8.54 µM (active) | outcome [6]: inactive | outcome [7]: inactive | AC50 [8]: 30.8 µM (active) | outcome [10]: inactive

Clc1ccccc1-c1nnc(-c2ccccc2Cl)nn1
outcome [1]: inactive | outcome [2]: inactive | outcome [3]: inactive | outcome [4]: inactive | outcome [5]: inactive | outcome [6]: inactive | outcome [7]: inactive | outcome [8]: inactive | AC50 [10]: 2.76 µM (active)

O=C(Nc1ccccc1)Nc1cnns1
outcome [1]: inactive | outcome [2]: inactive | outcome [3]: inactive | outcome [4]: inactive | outcome [5]: inactive | outcome [6]: inactive | outcome [7]: inactive | outcome [8]: inactive | outcome [10]: inactive

CCC(C)(C)C(=O)OC1=C(c2ccc(Cl)cc2Cl)C(=O)OC12CCCCC2
AC50 [1]: 11.4 µM (active) | AC50 [2]: 5.42 µM (active) | AC50 [3]: 9.84 µM (active) | AC50 [4]: 7.8 µM (active) | AC50 [5]: 9.68 µM (active) | AC50 [6]: 6.68 µM (active) | AC50 [7]: 29.5 µM (active) | AC50 [8]: 29.9 µM (active) | AC50 [10]: 31.1 µM (active)

COC(=O)c1ccccc1S(=O)(=O)NC(=O)N(C)c1nc(C)nc(OC)n1
outcome [1]: inactive | outcome [2]: inactive | outcome [3]: inactive | outcome [4]: inactive | outcome [5]: inactive | outcome [6]: inactive | outcome [7]: inactive | outcome [8]: inactive | outcome [10]: inactive

CC(C)(C)C(O)/C(=C\c1ccc(Cl)cc1Cl)n1cncn1 (stereo unspecified)
AC50 [1]: 20 µM (active) | AC50 [2]: 25.7 µM (active) | outcome [3]: inactive | outcome [4]: inactive | AC50 [5]: 31.6 µM (active) | AC50 [6]: 9.85 µM (active) | AC50 [7]: 34.4 µM (active) | AC50 [8]: 29.7 µM (active) | outcome [10]: inactive
